Inconclusive results are not listed. The source made the active and inactive calls. Calls come from the whole dose curve; as a rule, active = well fitted cell-killing curve with a large enough effect; inconclusive = small, poorly fitted or top-dose-only effect, or effect the other way; inactive = no such curve, though single readings can be large or run the other way.
Test system: PA-1
Experiment: Confirmatory qHTS for gynecologic anti-cancer compounds from libraries of approved drugs and bioactive compounds; note: nearly all actives have a fitted effect of over 55% in size
Conditions: gynecologic cancer cell panel viability, ATPlite luminescence, 48 h; series mostly up to 57.6 µM
Outline: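 Cells (1,000/well) plated 16 h, then exposed 48 h at 37 °C to 11 concentrations (1:3) from 57.5 uM to 0.977 nM. Viability by ATPlite luminescence after 15 min; IC50 derived, with HEK 293T used for selectivity index.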
Potency is the fitted concentration of half-maximal effect.

Q: `C/C=C(/C)C(=O)O[C@H]1C(C)=C2[C@H]([C@@H]1OC(=O)CCCCCCC)[C@@](C)(OC(C)=O)C[C@H](OC(=O)CCC)[C@@]1(O)[C@H]2OC(=O)[C@@]1(C)O` was tested. Which Potency did it give?
A: Its Potency is 48.5 nM (active).

Q: With `CCNC(=O)C[C@@H]1N=C(c2ccc(Cl)cc2)c2cc(OC)ccc2-n2c(C)nnc21` as the compound, how does the Potency read?
A: Its Potency is 4320 nM (active).

Q: For `Cc1sc2c(c1C)C(c1ccc(Cl)cc1)=NC(CC(=O)OC(C)(C)C)c1nnc(C)n1-2` (stereo not drawn), which Potency is on record?
A: The Potency was 1530 nM (active).

Q: For `C=C(C)[C@H]1Cc2c(ccc3c2O[C@@H]2COc4cc(OC)c(OC)cc4[C@@H]2C3=O)O1`, which Potency is on record?
A: Its Potency is 27.3 nM (active).

Q: Which Potency does the source give for `C[C@]12CC[C@H]3[C@@H](CCC4=CC(=O)CC[C@@H]43)[C@@H]1CC[C@@H]2OC(=O)CCc1ccccc1` here?
A: Its Potency is “inactive”.

Q: With `O=C(O)Cc1ccccc1` as the compound, how does the Potency read?
A: Its Potency is “inactive”.

Q: How did the Potency turn out when `C[C@H]1CCC/C=C/C2C[C@H](O)C[C@H]2[C@H](O)/C=C/C(=O)O1` (stereo partly drawn) was run?
A: The Potency was 172 nM (active).

Q: With `CCOc1ccccc1-n1c(C(C)N2CCN(C(=O)COc3ccc(Cl)cc3)CC2)nc2ccccc2c1=O` (stereo not drawn) as the compound, how does the Potency read?
A: The Potency was 13700 nM (active).

From PubChem BioAssay AID1345085 (National Center for Advancing Translational Sciences (NCATS), 2018)
